The campaign covered roughly 5,500 compounds. About 2,000 (36%) were called active. Another 18% or so got no clear call; they are omitted. Cut-off read from the data, not from the text of the source: active = normalized growth mostly below about 0.91 (no sharp cut-off); inconclusive = no clear call, values can overlap the other calls; inactive = mostly above about 0.92. This is one part of the list.
Experiment: chemical genetic growth profiling, strain panel (AID 1159580);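 note: tested at 20 µM; growth read once vehicle control cultures reached saturation at 30 °C; 1 = growth at the plate median or of vehicle wells; lower values mean less growth of the strain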
Settings: S. cerevisiae deletion strains, growth OD

Measured: normalized growth

CCCCCCCC/C=C/CCCCCCCCOP(=O)([O-])OCC[N+](C)(C)C
active: locus YAL021C, strain ccr4, active compounds read low 0.0587 | locus YAL026C, strain drs2, active compounds read low 0.0561 | locus YAL030W, strain snc1, active compounds read low 0.053 | locus YBL061C, strain skt5, active compounds read low 0.0558 | locus YBR009C, strain hhf1, active compounds read low 0.0546 | locus YBR023C, strain chs3, active compounds read low 0.0583 | locus YBR171W, strain sec66, active compounds read low 0.0745 | locus YBR231C, strain swc5, active compounds read low 0.0586 | locus YBR279W, strain paf1, active compounds read low 0.0563 | locus YCL011C, strain gbp2, active compounds read low 0.0519 | locus YCL016C, strain dcc1, active compounds read low 0.0586 | locus YCL061C, strain MRC1, active compounds read low 0.0589 | locus YCL069W, strain vba3, active compounds read low 0.0556 | locus YCR088W, strain abp1, active compounds read low 0.0562 | locus YDL005C, strain med2, active compounds read low 0.0694 | locus YDL040C, strain nat1, active compounds read low 0.0556 | locus YDR001C, strain nth1, active compounds read low 0.0555 | locus YDR069C, strain doa4, active compounds read low 0.0593 | locus YDR137W, strain rgp1, active compounds read low 0.105 | locus YDR159W, strain sac3, active compounds read low 0.0716 | locus YDR195W, strain ref2 0.0966 | locus YDR297W, strain sur2, active compounds read low 0.0533 | locus YDR334W, strain swr1, active compounds read low 0.0581 | locus YDR335W, strain msn5, active compounds read low 0.0561 | locus YDR392W, strain spt3, active compounds read low 0.0625 | locus YEL003W, strain gim4, active compounds read low 0.0513 | locus YEL037C, strain rad23, active compounds read low 0.0533 | locus YEL061C, strain CIN8 (second series), active compounds read low 0.0564 | locus YER015W, strain faa2, active compounds read low 0.0609 | locus YER016W, strain bim1, active compounds read low 0.0567 | locus YER111C, strain swi4, active compounds read low 0.0743 | locus YER155C, strain BEM2 (second series), active compounds read low 0.0793 | locus YFR010W, strain ubp6, active compounds read low 0.0589 | locus YGL167C, strain pmr1, active compounds read low 0.0691 | locus YGL173C, strain kem1, active compounds read low 0.0671 | locus YGL227W, strain vid30, active compounds read low 0.0578 | locus YGL240W, strain doc1, active compounds read low 0.0658 | locus YGL253W, strain hxk2, active compounds read low 0.0494 | locus YHR013C, strain ard1, active compounds read low 0.0918 | locus YHR027C, strain rpn1, active compounds read low 0.0597 | locus YHR142W, strain chs7, active compounds read low 0.0608 | locus YJL092W, strain hpr5, active compounds read low 0.0556 | locus YJL095W, strain BCK1 (second series), active compounds read low 0.0534 | locus YJL115W, strain asf1, active compounds read low 0.0664 | locus YJL129C, strain trk1, active compounds read low 0.0759 | locus YJL154C, strain vps35, active compounds read low 0.0613 | locus YJL164C, strain tpk1, active compounds read low 0.0536 | locus YJL166W, strain qcr8, active compounds read low 0.0552 | locus YJL187C, strain SWE1, active compounds read low 0.055 | locus YKL160W, strain elf1, active compounds read low 0.0575 | locus YKR026C, strain gcn3, active compounds read low 0.0565 | locus YKR091W, strain srl3, active compounds read low 0.0556 | locus YLL001W, strain dnm1, active compounds read low 0.0557 | locus YLL026W, active compounds read low 0.0528 | locus YLL041C, strain sdh2, active compounds read low 0.0534 | locus YLR027C, strain aat2, active compounds read low 0.0482 | locus YLR221C, strain rsa3, active compounds read low 0.0536 | locus YLR258W, strain gsy2, active compounds read low 0.0544 | locus YLR262C, strain YPT6 (second series), active compounds read low 0.0801 | locus YLR320W, strain mms22, active compounds read low 0.066 | locus YLR342W, strain FKS1, active compounds read low 0.0588 | locus YLR357W, strain rsc2, active compounds read low 0.106 | locus YLR370C, strain arc18, active compounds read low 0.056 | locus YLR384C, strain iki3, active compounds read low 0.0574 | locus YML120C, strain ndi1, active compounds read low 0.0534 | locus YMR058W, strain fet3, active compounds read low 0.0555 | locus YMR125W, strain sto1, active compounds read low 0.062 | locus YMR129W, active compounds read low 0.0548 | locus YMR205C, strain PFK2, active compounds read low 0.0726 | locus YMR231W, strain pep5, active compounds read low 0.065 | locus YNL071W, strain lat1, active compounds read low 0.0563 | locus YNL209W, strain ssb2, active compounds read low 0.0577 | locus YNL248C, strain rpa49, active compounds read low 0.0552 | locus YNL322C, strain KRE1 (second series), active compounds read low 0.0595 | locus YNR049C, strain mso1, active compounds read low 0.0525 | locus YOR001W, strain rrp6, active compounds read low 0.0584 | locus YOR070C, strain gyp1, active compounds read low 0.0589 | locus YOR080W, strain dia2, active compounds read low 0.0596 | locus YOR083W, strain WHI5, active compounds read low 0.0554 | locus YOR106W, strain vam3, active compounds read low 0.0591 | locus YOR265W, strain rbl2, active compounds read low 0.0537 | locus YOR270C, strain vph1, active compounds read low 0.072 | locus YOR290C, strain snf2, active compounds read low 0.0546 | locus YPL051W, strain arl3, active compounds read low 0.0574 | locus YPL078C, strain atp4, active compounds read low 0.058 | locus YPL106C, strain sse1, active compounds read low 0.0823 | locus YPL240C, strain hsp82, active compounds read low 0.054

Source: PubChem BioAssay AID1159580 (chemical genetic matrix, 2015)
